The source made the active and inactive calls.
Key:
[1] = E. coli DRC41 culture turbidity changes, primary screen, E. coli filamentation inducer project, strain DRC41, OD650, 48 h (AID 1152);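 also: E. coli MC1000 strain DRC41 lacking acrAB efflux pump and sulA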; conditions: E. coli DRC41 (acrAB sulA), higher = more signal, called active from +8 up or from −8 down
[2] = small-molecule binders of probe aLefty1, primary screen, biochemical, small-molecule microarray, 635/667 nm fluorescence (AID 1153); conditions: higher = more signal;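 also: score merges spot fluorescence with signal-to-noise ratio from the scanned slide images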
[3] = PSAC antagonists in infected red cells, primary screen, cell-based, P. falciparum Indochina, OD700, 1 h (AID 1154); conditions: P. falciparum Indochina infected RBC osmotic lysis, higher = more signal, called active from +8 up or from −8 down
[4] = PSAC antagonists in infected red cells, primary screen, cell-based, P. falciparum Indochina, OD700, 2 h (AID 1155);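 also: lysis reports solute entry through the parasite surface anion channel PSAC; channel blockers reduce lysis of infected cells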; conditions: P. falciparum Indochina infected erythrocytes, osmotic lysis OD700; higher = more signal, called active from +8 up or from −8 down
[5] = osmotic lysis modulators in infected erythrocytes, primary screen, PSAC antagonist project, cell-based, P. falciparum Indochina, OD700, 3 h (AID 1156); conditions: higher = more signal, called active from +8 up or from −8 down
[6] = PSAC antagonists in infected red cells, primary screen, cell-based, P. falciparum Indochina, OD700, 18 h (AID 1157); conditions: P. falciparum Indochina infected erythrocytes, osmotic lysis OD700, 18 h; higher = more signal, called active from +8 up or from −8 down
[7] = modulators of S6 phosphorylation in cells, primary screen, cell-based, A549, cytoblot, luminescence, serum-stimulated (AID 1158); conditions: A549 phospho-S6 cytoblot, 5 h, higher = more signal;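 also: serum-stimulated A549 lung adenocarcinoma cells; signal is phosphorylated S6 detected by cytoblot immunostaining with HRP secondary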
[8] = target: NADPH oxidase 2 (Homo sapiens) (UniProt P04839); assay: NOX2-dependent H2O2 signal modulators, primary screen, NOX inhibitor project, cell-based, HEK293-NOX2, PMA-stimulated, Amplex Red fluorescence (AID 1159); conditions: 45 min, higher = more signal, called active from +8 up or from −8 down; also: test concentration not given here
Chain of NADPH oxidase 2 (Homo sapiens) (P04839 whole entry, looked up): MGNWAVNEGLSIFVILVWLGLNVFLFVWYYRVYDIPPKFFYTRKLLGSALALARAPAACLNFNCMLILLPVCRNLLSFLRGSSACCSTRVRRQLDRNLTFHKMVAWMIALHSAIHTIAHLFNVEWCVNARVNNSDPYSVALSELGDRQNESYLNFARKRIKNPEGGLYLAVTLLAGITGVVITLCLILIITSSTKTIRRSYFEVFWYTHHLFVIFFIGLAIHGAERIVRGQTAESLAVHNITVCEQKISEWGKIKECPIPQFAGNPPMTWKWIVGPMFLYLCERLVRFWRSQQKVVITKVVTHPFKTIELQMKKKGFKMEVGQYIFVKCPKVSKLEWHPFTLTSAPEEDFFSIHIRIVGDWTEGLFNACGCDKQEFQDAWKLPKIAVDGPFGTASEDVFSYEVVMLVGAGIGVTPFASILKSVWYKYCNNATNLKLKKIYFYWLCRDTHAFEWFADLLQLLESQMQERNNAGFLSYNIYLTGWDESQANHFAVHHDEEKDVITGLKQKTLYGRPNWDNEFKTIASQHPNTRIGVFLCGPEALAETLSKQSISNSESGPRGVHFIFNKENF

[9] = target: NADPH oxidase 4 (Homo sapiens) (UniProt Q9NPH5); assay: NOX4-dependent H2O2 signal modulators, primary screen, NOX inhibitor project, cell-based, HEK293-NOX4, tetracycline-induced, Amplex Red fluorescence (AID 1160); conditions: 45 min, higher = more signal, called active from +8 up or from −8 down
Chain of NADPH oxidase 4 (Homo sapiens) (Q9NPH5 whole entry, looked up): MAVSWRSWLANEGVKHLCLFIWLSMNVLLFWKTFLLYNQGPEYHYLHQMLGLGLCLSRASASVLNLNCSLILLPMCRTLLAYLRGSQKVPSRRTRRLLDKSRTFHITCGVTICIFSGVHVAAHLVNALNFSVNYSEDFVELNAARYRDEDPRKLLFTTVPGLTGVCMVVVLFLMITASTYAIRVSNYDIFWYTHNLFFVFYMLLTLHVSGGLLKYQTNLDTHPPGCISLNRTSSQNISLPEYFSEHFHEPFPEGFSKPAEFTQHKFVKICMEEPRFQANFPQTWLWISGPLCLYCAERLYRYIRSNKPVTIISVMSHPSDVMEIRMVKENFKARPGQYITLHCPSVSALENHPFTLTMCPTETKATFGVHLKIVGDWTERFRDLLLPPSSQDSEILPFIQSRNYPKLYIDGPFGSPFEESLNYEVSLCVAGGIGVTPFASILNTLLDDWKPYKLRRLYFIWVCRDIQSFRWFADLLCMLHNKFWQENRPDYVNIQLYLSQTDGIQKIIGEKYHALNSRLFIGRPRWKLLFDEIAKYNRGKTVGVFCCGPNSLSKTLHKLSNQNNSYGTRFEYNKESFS

[10] = target: NADPH oxidase 5 (Homo sapiens) (UniProt Q96PH1); assay: NOX5-dependent H2O2 signal modulators, primary screen, NOX inhibitor project, cell-based, HEK293-NOX5, Amplex Red fluorescence (AID 1161); conditions: HEK293-NOX5, ionomycin, 45 min, higher = more signal
Chain of NADPH oxidase 5 (Homo sapiens) (Q96PH1 whole entry, looked up): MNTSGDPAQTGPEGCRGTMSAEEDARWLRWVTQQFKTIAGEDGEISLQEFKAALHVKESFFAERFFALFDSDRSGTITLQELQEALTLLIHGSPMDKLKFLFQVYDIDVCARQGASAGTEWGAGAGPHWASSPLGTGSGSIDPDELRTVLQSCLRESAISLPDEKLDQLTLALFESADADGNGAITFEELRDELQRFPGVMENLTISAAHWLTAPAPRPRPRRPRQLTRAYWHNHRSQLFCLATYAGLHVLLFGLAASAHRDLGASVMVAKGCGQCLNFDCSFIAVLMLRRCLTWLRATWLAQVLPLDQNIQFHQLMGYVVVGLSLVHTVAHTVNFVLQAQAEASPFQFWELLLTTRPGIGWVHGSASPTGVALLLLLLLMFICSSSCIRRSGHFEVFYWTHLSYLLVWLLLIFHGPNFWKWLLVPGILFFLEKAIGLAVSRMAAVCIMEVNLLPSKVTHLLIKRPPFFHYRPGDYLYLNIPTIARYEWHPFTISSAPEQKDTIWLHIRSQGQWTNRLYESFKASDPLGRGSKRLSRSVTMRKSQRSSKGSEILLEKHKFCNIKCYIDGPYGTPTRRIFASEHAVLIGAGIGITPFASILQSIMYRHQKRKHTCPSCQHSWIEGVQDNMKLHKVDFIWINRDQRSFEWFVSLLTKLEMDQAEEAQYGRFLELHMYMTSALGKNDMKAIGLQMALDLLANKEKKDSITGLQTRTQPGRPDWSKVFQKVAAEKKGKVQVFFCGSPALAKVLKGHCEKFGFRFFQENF

Row | Structure (SMILES) | z-score [1] | composite z-score [2] | z-score [3] | z-score [4] | z-score [5] | z-score [6] | z-score [7] | z-score [8] | z-score [9] | z-score [10]
1 | O=C(NCc1ccccc1)[C@@]1(CCS(=O)(=O)c2ccccc2)COC(c2ccc(OCCCO)cc2)=N1 | 2.13 (inactive) | 0.715 | 30.4 (active) | 25.8 (active) | 3.7 (inactive) | 5.53 (inactive) | 2.54 | -2.26 (inactive) | -0.0883 (inactive) | -2.24
2 | CCOC(=O)C1=CC[C@@H](c2ccccc2)N(S(=O)(=O)c2ccc(C)cc2)[C@H]1C | -1.29 (inactive) | 0.0668 | 3.28 (inactive) | 1.03 (inactive) | -0.392 (inactive) | 0.215 (inactive) | -0.343 | 0.21 (inactive) | -0.291 (inactive) | 0.0997
3 | CC(=O)NCCCC[C@@H]1NC(=O)[C@H]2C[C@@H](C(=O)NCCCCCCN(C)C)[C@@H](c3cccc(OCCO)c3)N2C1=O | -0.179 (inactive) | 0.257 | 2.81 (inactive) | 0.461 (inactive) | 1.25 (inactive) | 0.376 (inactive) | 0.317 | 0.779 (inactive) | 0.301 (inactive) | 1.44
4 | C[C@H]1COC(=O)[C@H](Cc2ccccc2)NC(=O)[C@@H](C)COC(=O)[C@H](Cc2ccccc2)NC1=O | -0.0556 (inactive) | -0.239 | 0.162 (inactive) | -0.643 (inactive) | -0.295 (inactive) | -1.93 (inactive) | 1.58 | 0.915 (inactive) | 0.838 (inactive) | 0.253
5 | C[N+](C)(C)CCCCNC(=O)[C@@H]1C[C@@H]2C(=O)N3CCC[C@H]3C(=O)N2[C@@H]1c1cccc(OCCO)c1 | 1.25 (inactive) | 0.14 | 2.9 (inactive) | -0.732 (inactive) | -2.56 (inactive) | -2.13 (inactive) | 0.326 | -1.42 (inactive) | -0.183 (inactive) | -0.87
6 | CO[C@H]1O[C@H](CO)[C@@H](OC(=O)Nc2ccc3c(c2)OCO3)[C@H](OC(=O)Nc2ccccc2)[C@@H]1OC(=O)Nc1ccccc1 | -1.51 (inactive) | 0.121 | 7.77 (inactive) | 0.903 (inactive) | -0.33 (inactive) | 0.717 (inactive) | 0.342 | 1.07 (inactive) | -0.393 (inactive) | -0.675
7 | COCCOC(=O)N1C(=O)[C@@]2(c3cc(C#CCC(C(=O)OC)C(=O)OC)ccc31)[C@H](c1ccccc1OCCO)N1[C@H](c3ccccc3)[C@H](c3ccccc3)OC(=O)[C@H]1[C@@H]2C(=O)N1CCCCCCC1 | 0.0371 (inactive) | 2.43 | 0.998 (inactive) | 1.01 (inactive) | 0.259 (inactive) | 0.508 (inactive) | 0.0992 | 0.0483 (inactive) | 0.309 (inactive) | 1.52
8 | CO[C@H]1O[C@H](CO)[C@@H](OC(=O)Nc2ccc(Oc3ccccc3)cc2)[C@H](OC(=O)Nc2ccccc2-c2ccccc2)[C@H]1OC(=O)Nc1ccccc1-c1ccccc1 | 1.38 (inactive) | 0.371 | 2.14 (inactive) | 0.647 (inactive) | 0.55 (inactive) | -1.37 (inactive) | -0.151 | 1.95 (inactive) | -0.7 (inactive) | 0.176
9 | Cc1ccc(S[C@]2(C(=O)NCCCN(C)C)CC(=O)N(C3CCCCC3)[C@@H]2c2ccc(CO)cc2I)cc1 | 1.16 (inactive) | 0.0919 | 14 (active) | 1.35 (inactive) | 1.39 (inactive) | -1.07 (inactive) | 1.72 | -4.81 (inactive) | -1.42 (inactive) | 0.549
10 | O=C/C=C/c1ccc(/C=C/c2ccccc2)cc1 | 2.42 (inactive) | 0.25 | 3.87 (inactive) | -0.941 (inactive) | 1.17 (inactive) | -1.73 (inactive) | 0.972 | 0.825 (inactive) | -1.69 (inactive) | 1.4
11 | C=CC[C@]1(C(N)=O)N=C(c2ccc(OCCCO)cc2)O[C@H]1c1ccccc1CN=[N+]=[N-] | 2.19 (inactive) | -0.007 | 23.9 (active) | 6.58 (inactive) | -0.294 (inactive) | 0.837 (inactive) | 1.73 | -2.02 (inactive) | -0.202 (inactive) | 0.568
12 | O=C(O)[C@@H]1Cc2c([nH]c3ccccc23)[C@@H](c2ccccc2)N1 | 0.327 (inactive) | -0.202 | 0.864 (inactive) | 0.71 (inactive) | 1.46 (inactive) | 0.152 (inactive) | -0.344 | 1.04 (inactive) | -0.429 (inactive) | -0.614
13 | C[C@@H]1NC(=O)CC=C[C@@H](C)[C@@H]2C=C[C@H](O)[C@@H](COC(=O)[C@H](C)NC(=O)CC=C[C@@H](C)[C@@H]3C=C[C@H](O)[C@@H](COC1=O)O3)O2 | 0.327 (inactive) | -0.147 | 1.33 (inactive) | -0.302 (inactive) | 0.232 (inactive) | -1.39 (inactive) | 1.64 | 1.28 (inactive) | -0.991 (inactive) | -0.0558

From PubChem BioAssay
